A selection: hits, their analogues and other compounds. The true share with any hit is near 8%.
SW480 rerep: inducers of DNA re-replication in SW480 colon cancer cells; Potency, µM (doses to about 46.1 µM), for the others: at the top dose re-replication activation, hits mostly activators; SW480 DNA re-replication, Hoechst DNA content imaging, 48 h; hit rate 1.8% among 340,000; further: % of control where 0% means no effect; nearly all actives have a fitted effect of over 55% in size
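Image-based DNA-content assay: after two days of treatment, nuclei were labelled with the DNA dye Hoechst and imaged, and hits were compounds raising the count of nuclei showing high fluorescence intensity.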
MCF10A rerep: inducers of DNA re-replication in MCF 10A breast cells; AID 624296; Potency, µM (titrated, usually from 46.1 µM), without a hit: at the top dose activity, positive = re-replication, usual class: activators; MCF 10A DNA re-replication, Hoechst nuclear intensity, 48 h; hit rate 2.9% among 350,000; further: % of control where 0% means no effect; nearly all actives have a fitted effect of over 50% in size
KB-3-1 tox: KB-3-1 parental cell cytotoxicity. KB-3-1 viability, CellTiter-Glo ATP luminescence, 72 h. Potency, µM (top dose mostly 46.1 µM), usual class: cytotoxic. hit rate 1.4% among 400,000. AID 1347075; further: on the % scale 0 is the no-effect control and ±100 the full control effect; nearly all actives have a fitted effect of over 60% in size
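Cells are dispensed, compounds pinned in, plates held at 37 °C for 72 h, then CellTiter-Glo is added and luminescence read after 10 minutes. Cell line: parental KB-3-1 in phenol-red-free DMEM, 10% FBS.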
KB-V1 MDR tox: KB-V1 MDR subline cytotoxicity; Potency, µM (series often up to 46.1 µM), hits mostly cytotoxic; AID 1347076; hit rate 3.4% among 400,000; KB-V1 MDR cells viability, CellTiter-Glo, 72 h; further: on the % scale 0 is the no-effect control and ±100 the full control effect; nearly all actives have a fitted effect of over 60% in size
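Cells of the MDR subline KB-V1 are plated, dosed with compound at multiple concentrations, and incubated 72 h at 37 degrees C; CellTiter-Glo is then added and luminescence read after 10 min.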
HT1080NT lethal: kills 2HG-producing HT-1080-NT fibrosarcoma cells. HT-1080-NT fibrosarcoma viability, CellTiter-Glo ATP luminescence, 48 h. hit rate 1.6% among 360,000. Potency, µM (titrated, usually from 46.1 µM), without a hit: at the highest dose activity, negative = less viability, most hits filed as cytotoxic. AID 686970;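 further: NT is the 2HG producing partner of a matched IDH1 knockdown line; 0% = DMSO-treated cells and -100% = media-only wells without cells; nearly all actives have a fitted effect of over 55% in size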
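HT-1080-NT fibrosarcoma cells (2HG-overproducing), 750 cells/well in RPMI with 5% FBS, dosed after 2 h and incubated 48 h at 37C. CellTiter-Glo luminescence normalized to DMSO and no-cell wells; concentration-response curves fitted and classed.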
HT1080 IDH1KD tx: HT-1080 IDH1 knockdown cell toxicity (counter line). HT-1080 IDH1 knockdown viability, ATP luminescence, 48 h. Potency, µM (highest dose often 46.1 µM), for the others: at the top dose activity, negative = toxicity, usual class: cytotoxic. hit rate 2% among 360,000;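 further: 0% = DMSO wells and -100% = cell-free medium wells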
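Assay cells: HT-1080 with IDH1 knockdown, 750 per well, RPMI/5% FBS. Exposure: 48 h at 37 °C following 2 h pre-incubation. Read: CellTiter-Glo luminescence; fitted concentration-response, curve class assigned.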
* hit, by the source's call; ! = not confirmed by another sample; [ ] = another dose, or the depositor's remark. The call rests on the fitted dose curve; in most records, active means well fitted curve in the direction sought with a large enough effect; inconclusive means small, poorly fitted or top-dose-only effect, or another doubt; inactive means no such curve, though single readings can be large; an effect the other way counts as inactive or inconclusive. Potency means the concentration at half of the fitted maximal effect.

For O=C1c2ccccc2C(=O)N1CC(O)Cn1nnc2ccccc21 (centres undefined) the results were SW480 rerep -22.4%, MCF10A rerep 8.3%, KB-3-1 tox inactive, KB-V1 MDR tox inactive, HT1080NT lethal -1.0% and HT1080 IDH1KD tx 4.2%.
CCOC(=O)c1c(C)[nH]c(C(=O)CSc2ccc(Cl)cc2)c1C was read as SW480 rerep 2.1%, MCF10A rerep 28.8%, KB-3-1 tox inactive, KB-V1 MDR tox 18.4µM*, HT1080NT lethal -13.6% and HT1080 IDH1KD tx inconclusive.
O=C(N1CCN(c2cccc(Cl)c2)CC1)C1(S(=O)(=O)c2ccc(Cl)cc2)CC1 was read as SW480 rerep 0.7%, MCF10A rerep -2.0%, KB-3-1 tox inactive, KB-V1 MDR tox inactive, HT1080NT lethal -14.2% and HT1080 IDH1KD tx -4.0%.
`Cc1cn(S(=O)(=O)c2ccc(F)c(Cl)c2)cn1` gave KB-3-1 tox inactive and KB-V1 MDR tox inactive.
For Cc1ccccc1-n1c2nc(=O)n(C)c(=O)c-2cc2ccccc21 the results were SW480 rerep 18.4µM*, MCF10A rerep 20.6µM*, KB-3-1 tox inactive, KB-V1 MDR tox inactive, HT1080NT lethal -2.0% and HT1080 IDH1KD tx -2.9%.
For CC(C)(C)C(=O)Oc1ccc2cc(-c3ccc4ccccc4n3)c(=O)oc2c1 the results were SW480 rerep 23.1µM*, MCF10A rerep 6.51µM*, KB-3-1 tox inactive, KB-V1 MDR tox inactive, HT1080NT lethal -1.6% and HT1080 IDH1KD tx -7.5%.
`NC(=O)CSc1nc2cc([N+](=O)[O-])ccc2n1-c1cccc(C(F)(F)F)c1` gave SW480 rerep -1.6%, MCF10A rerep 3.8%, KB-3-1 tox inactive, KB-V1 MDR tox 6.51µM*, HT1080NT lethal 2.3% and HT1080 IDH1KD tx 0.8%.
Screening C=CCN(C(=O)CSC1=NC(=O)CN1C(C)=O)c1nc(C)c(-c2ccccc2)s1 returned SW480 rerep -109.5%, MCF10A rerep 11.6µM*, KB-3-1 tox inactive, KB-V1 MDR tox inactive, HT1080NT lethal inconclusive and HT1080 IDH1KD tx inconclusive.
`CCn1nc(C)c2c(-c3ccccc3)cc(=O)n(C(C)C(=O)NCc3ccc(C)cc3)c21` (centres undefined) gave KB-3-1 tox inactive and KB-V1 MDR tox inactive.

Bioassay records: PubChem BioAssay, National Center for Advancing Translational Sciences (NCATS)
